Screens deposited in PubChem BioAssay by several laboratories.
In the library only some 1.7% were active in any assay of this set; here they are far more common.
NOD2 RIPK2 PPI – NOD2-RIPK2 binding disruptors in cells, primary screen, fluorescence, CHO cells, BLA complementation; CCF4 ratio; inhibition, % at 4.98 µM; 0.38% of 360,000 active; in the data active = inhibition above about 21%;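 also: 0% = vehicle only and 100% = reference blocker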
TLR9-MyD88 inh – inhibitors of TLR9-MyD88 association in cells, primary screen, cell-based, CHO, BLA complementation, fluorescence; CCF4 FRET ratio; inhibition, % at 4.98 µM; 0.21% of 340,000 active; AID 504734, 2011;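 active = inhibition above the mean over all tested compounds plus 3 SD, cut at about 21% in these data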;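 also: 0% = DMSO only wells and 100% = clavulanate BLA inhibitor control wells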
TLR4-MyD88 BLA – inhibitors of TLR4-MyD88 association in cells, primary screen, cell-based, HeLa CL3-4, BLA complementation, FRET ratio; Toll-like receptor 4 (Homo sapiens) + Myeloid differentiation primary response protein …; HeLa CL3-4 TLR4/MyD88 BLA complementation; inhibition, % at 8.4 µM; 0.18% of 200,000 active; AID 861, 2007; in the data active = inhibition above about 25%;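 also: 0% = vehicle and 100% = reference inhibitor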
ABCB6 inh 2 – ABCB6 transporter inhibitors, primary screen, K562-ABCB6 cells, flow cytometry, MLPCN library; ATP-binding cassette sub-family B member 6 (Homo sapiens), Q9NP58; fluorescence ratio to DMSO, % at 10 µM; 0.19% of 360,000 active; AID 602162, 2011; K562-ABCB6 porphyrin accumulation, 1 h; hits give low values;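 active = fluorescence ratio to DMSO below 75%, the collection mean minus 3 SD; inconclusive = too few cells collected in the well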;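 also: signal is porphyrin accumulated inside mitochondria; 100% equals median channel fluorescence of DMSO control wells; lower ratio means ABCB6 inhibition with less porphyrin fluorescence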
Target sequence (Q9NP58 whole entry, looked up): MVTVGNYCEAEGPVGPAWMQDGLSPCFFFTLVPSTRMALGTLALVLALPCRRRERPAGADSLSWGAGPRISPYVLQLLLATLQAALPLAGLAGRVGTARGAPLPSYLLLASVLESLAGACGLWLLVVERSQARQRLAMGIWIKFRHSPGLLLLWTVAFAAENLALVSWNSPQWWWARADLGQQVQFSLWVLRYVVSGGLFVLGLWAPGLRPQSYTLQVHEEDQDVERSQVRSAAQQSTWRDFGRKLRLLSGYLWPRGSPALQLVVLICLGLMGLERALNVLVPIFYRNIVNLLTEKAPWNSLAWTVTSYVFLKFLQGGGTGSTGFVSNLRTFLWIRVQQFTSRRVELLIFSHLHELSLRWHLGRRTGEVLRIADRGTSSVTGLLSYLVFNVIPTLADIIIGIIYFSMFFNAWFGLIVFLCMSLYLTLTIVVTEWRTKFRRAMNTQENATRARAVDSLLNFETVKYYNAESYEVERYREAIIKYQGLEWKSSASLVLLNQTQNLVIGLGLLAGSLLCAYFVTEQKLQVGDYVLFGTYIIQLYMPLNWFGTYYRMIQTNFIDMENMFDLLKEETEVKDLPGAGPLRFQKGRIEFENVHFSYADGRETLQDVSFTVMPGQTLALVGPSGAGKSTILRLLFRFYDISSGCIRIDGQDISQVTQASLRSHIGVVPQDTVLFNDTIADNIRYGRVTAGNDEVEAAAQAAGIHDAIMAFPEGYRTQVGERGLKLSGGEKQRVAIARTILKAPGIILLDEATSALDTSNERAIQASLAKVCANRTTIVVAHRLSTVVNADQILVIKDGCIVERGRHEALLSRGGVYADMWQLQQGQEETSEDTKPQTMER
Myeloid diff MLP – induction of myeloid progenitor differentiation, primary screen, cell-based, flow cytometry, MLPCN library; ER-HoxA9 myeloid progenitors, lysozyme-GFP differentiation; AID 624256, 2012; 1% of 360,000 active; calls only at 10 µM;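 active = normalized GFP-positive differentiation at or above the plate's own cutoff, the solvent-only control mean plus 3 SD; inconclusive = no clear call, values can overlap the other calls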;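 also: cells exposed to compound for four days before flow analysis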
ABCB6 inh CP1 – ABCB6 transporter inhibitors, confirmation, K562-ABCB6 cells, flow cytometry, cherry pick 1; 700 tested, under 10 active; ratio response (% of DMSO), % at 10 µM; shares compounds with ABCB6 inh 2; AID 602430, 2012; K562-ABCB6 porphyrin accumulation, 1 h; hits give low values;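 active = repeat-averaged ratio response below 75% of DMSO, the collection mean minus 3 SD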;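 also: median porphyrin fluorescence at 575 nm with 488 nm excitation from mitochondria; lower ratio means less porphyrin signal so ABCB6 inhibition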
An asterisk follows results filed as active; i = inactive; ? = inconclusive; · = no result given.

SMILES	NOD2 RIPK2 PPI	TLR9-MyD88 inh	TLR4-MyD88 BLA	ABCB6 inh 2	Myeloid diff MLP	ABCB6 inh CP1
CS(=O)(=O)c1cccc(C(=O)Nc2ccc3c(c2)OCCCO3)c1	-4	-5	·	99	i	·
Cc1ccccc1S(=O)(=O)NC(=O)C1(C)CCN1C(=O)CCc1ccc(Cl)cc1Cl (centres undefined)	3	·	·	97	i	97
CCC(CC)NC(=O)CN1CCN(S(=O)(=O)c2cccs2)CC1	-5	0	·	101	i	·
Cc1cc2nc(/C=C/c3cccnc3)[nH]c2cc1C	11	-3	·	99	·	·
C/C(=N/Nc1nc(C)c(C)s1)c1cccc([N+](=O)[O-])c1	-1	-3	·	97	i	·
CCOC(=O)c1c(C)nsc1NC(=O)C1CCCCC1	-7	-19	·	97	i	·
Cc1ccc2nc(CSc3nnc(Cc4cccs4)n3C3CCCCC3)cc(=O)n2c1	4	-1	-1	66*	i	102
Cc1cccc(NC(=O)CN2CCN(C(=O)c3c(C)nn(Cc4ccccc4)c3C)CC2)c1C	-3	-11	·	56*	i	100
Cc1ccccc1CN1CCN(Cc2cc(=O)c3ccccc3[nH]2)CC1CCO (centres undefined)	-3	9	·	97	i	·
CC1(C(=O)NS(=O)(=O)c2ccc(C#N)cc2)CCN1C(=O)Cc1cc(F)ccc1F (centres undefined)	9	·	·	104	i	99
O=C(O)CN(CCO)CCN(CC(=O)O)CC(=O)O	·	·	5	·	·	·
COc1ccc(N(CC(=O)Nc2c(C)n(C)n(-c3ccccc3)c2=O)S(=O)(=O)c2ccc(C)cc2)cc1	-7	-8	8	72*	i	100
CCOC(=O)CSc1nnc(NC(=O)c2cc([N+](=O)[O-])cc([N+](=O)[O-])c2)s1	-1	-1	3	74*	i	97
COc1ccc(-c2nnc(SCC(=O)N3CCc4ccccc4C3)o2)cc1	-5	3	-10	56*	i	101
COc1cccc(CNCCO)c1OCc1ccc(Cl)cc1	-2	17	-3	74*	i	97
CC1(C(=O)NS(=O)(=O)c2cccc(C#N)c2)CCN1C(=O)Cc1ccccc1Cl (centres undefined)	-6	·	·	97	i	100
O=C(NCc1ccc(F)cc1)C(c1ccc(Cl)cc1)N(C(=O)c1csnn1)C1CC1 (centres undefined)	1	-7	·	100	?	·
CCCCC1CC(=O)NC1(C(=O)OCC)C(=O)OCC (centres undefined)	0	-6	·	102	i	·
O=C(Cn1cc(C(=O)c2cccs2)c2ccccc21)NC1CCCCC1	-10	11	-1	60*	i	100
CCOC(=O)N1CCN(C(=O)COC(=O)CSc2ccc([N+](=O)[O-])cc2)CC1	-9	0	·	91	i	·
CCN1C(=NCc2ccco2)N[C@@H](c2cccc(F)c2)C(C(=O)OC)=C1C	-1	3	·	103	i	·
CN(C)c1ccc(-c2ccnc3c2CC(C)(C(=O)Nc2ccc(F)c(Cl)c2)O3)cc1 (centres undefined)	1	·	·	96	i	101
Cc1ccc(F)c(S(=O)(=O)NC(=O)C2(C)CCN2C(=O)Cc2cc(F)ccc2F)c1 (centres undefined)	7	·	·	102	i	98
CCOc1cc(NC(=O)c2cccs2)c(OCC)cc1NC(=O)CCC(=O)NCC1CCCO1 (centres undefined)	1	·	2	96	i	·
CC(C)CC(=O)OCC(=O)Nc1ccccc1Sc1ccccc1	-7	4	-11	74*	i	99
SMILES	NOD2 RIPK2 PPI	TLR9-MyD88 inh	TLR4-MyD88 BLA	ABCB6 inh 2	Myeloid diff MLP	ABCB6 inh CP1
Cc1ccc(S(=O)(=O)C2(C(=O)N3CCN(c4ccccc4F)CC3)CC2)cc1	-6	10	·	72*	i	101
CC1CCN(S(=O)(=O)c2ccc(NC(=O)CN3CCCC3)cc2)CC1	0	-3	·	103	i	·
CC(=O)Nc1cccc(-c2ccnc3c2CC(C)(C(=O)Nc2ccc4c(c2)OCO4)O3)c1 (centres undefined)	13	·	·	105	·	102
CC(C)CN(C(=O)CCC(=O)OCC(=O)N(C)c1ccccc1)c1c(N)n(CC(C)C)c(=O)[nH]c1=O	-10	4	·	100	i	102
CC(=O)c1c(C)oc2ccc(NS(=O)(=O)c3ccc(F)cc3C)cc12	0	2	·	73*	i	101
CC1(C(=O)NS(=O)(=O)c2cccc(F)c2)CCN1C(=O)Cc1ccccc1Cl (centres undefined)	2	·	·	95	i	98
NC(Cc1ccc(Cl)cc1)c1csc(NC(=O)NCCc2ccccc2)n1 (centres undefined)	0	·	·	99	i	·
Nc1cc(Cl)ccc1C(=O)OCC(=O)NC1CCCCCCC1	-11	2	·	99	i	·
CCCCN(C(=O)CCC(=O)OCC(=O)NCc1ccccc1)c1c(N)n(CCC)c(=O)[nH]c1=O	-4	-10	·	101	i	102
CCOc1ccc(C(=O)N[C@H](C(=O)Nc2ccc(OC)c(S(=O)(=O)N3CCOCC3)c2)C(C)C)cc1	0	-13	-4	73*	i	99
COc1ccc(CNC(=O)C2CCCN(c3nc4ccccc4o3)C2)c(OC)c1 (centres undefined)	-8	-12	-6	96	i	·
O=C(O)CC1(CC(=O)Nc2ccc(C(F)(F)F)cc2)CCCC1	-2	1	·	99	·	·
O=C(Nc1ccc(Cn2cccn2)cc1)c1ccc(COc2ccc(Br)cc2)cc1	8	12	0	72*	i	102
N=c1c2c(n(Cc3ccc(Cl)cc3)c3c1CCC3)CCC2	-4	1	-4	92	i	·
O=P(Cc1cc(Br)cc(Br)c1OCCO)(c1ccccc1)c1ccccc1	-17	-4	·	89	i	·
CN(Cc1nc(Cc2cccc(C(F)(F)F)c2)no1)C1CC(C)(C)NC(C)(C)C1	-3	-1	-4	96	i	·
CCCCCN(C(=O)CCC(=O)OC(C)C(=O)c1ccc(CC)cc1)c1c(N)n(CCCC)c(=O)[nH]c1=O (centres undefined)	-4	1	·	95	i	98
O=C(c1ccc(COc2ccccc2Cl)o1)N1N=C(C(F)F)CC1(O)C(F)F (centres undefined)	5	-8	1	96	i	100
CCCS(=O)(=O)NC(=O)C1(C)CCN(C(=O)c2ccc(F)c(C)c2)C1 (centres undefined)	1	·	·	90	i	·
COc1ccc(-c2cc(C(=O)Nc3c(C)nn(Cc4ccccc4)c3C)no2)cc1	1	-1	7	51*	i	100
Cc1onc(-c2ccccc2Cl)c1C(=O)NCC1CCCO1 (centres undefined)	-15	-1	-6	74*	i	101
O=c1[nH]c(=S)[nH]c2sccc12	7	-7	4	87	i	·
